Active and inactive are the calls of the source. How the source made its calls: active means hit-call score of the fitted dose curve at least 0.9, where 1 is the maximum; inactive means score below 0.9.

Test [1] is described as follows: ATG_GLI_CIS: Attagene CIS-FACTORIAL HepG2 Assay for human Zinc Finger Protein GLI1 (AID 2282945). The following applies: HepG2, Attagene cis-factorial reporter mRNA, GLI element; actives raise or lower the signal. The method in brief: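 Bidirectional curve fits relative to DMSO, using reporter mRNA levels from RT-PCR plus capillary electrophoresis. Cells were HepG2 transiently carrying cis-regulated reporter constructs, harvested 24 h after dosing.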

Test [2] has as its target Bile acid receptor (Homo sapiens) (UniProt Q96RI1). Kind of test: ATG_IR1_CIS: Attagene CIS-FACTORIAL HepG2 Assay for human Nuclear Receptor Subfamily 1 Group H Member 4 (NR1H4), IR1 submotif (AID 2282946). The conditions noted are these: IR1 reporter transcription, actives raise or lower the signal. The procedure, abridged:
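HepG2 cells transiently transfected with multiplexed cis-element reporter units read endogenous transcription factor activity. After 24 h compound exposure, reporter mRNA was quantified by RT-PCR, fluorescent labelling, HpaI digestion and capillary electrophoresis; bidirectional fitting versus DMSO baseline.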

Test [3] in a line: ATG_GRE_CIS: Attagene CIS-FACTORIAL HepG2 Assay for human Glucocorticoid Response Elements (GRE) (AID 2282947). The following applies: HepG2 GRE cis-reporter, Attagene multiplex mRNA; actives raise or lower the signal. The method in brief:
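Reporter transcripts read by RT-PCR with capillary electrophoresis fluorescence after a 24 h chemical exposure of HepG2 cells transiently transfected with multiple cis-element reporter units. Gain or loss fitted against DMSO.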

A short description of test [4]: ATG_ISRE_CIS: Attagene CIS-FACTORIAL HepG2 Assay for human Interferon Regulatory Factor 1 (IRF1) binding to an Interferon-Stimulated Response Element (ISRE) (AID 2282948). The conditions noted are these: HepG2 ISRE cis-reporter (Attagene), mRNA transcription readout; actives raise or lower the signal. The procedure, abridged: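 Endogenous transcription factor activity read as reporter transcript abundance via RT-PCR and capillary electrophoresis. HepG2 cells transiently transfected, 24 h chemical exposure. Gain or loss fitted against DMSO baseline.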

The nature of test [5]: ATG_M_32_CIS: Attagene CIS-FACTORIAL HepG2 Assay for M32 Transcription Factor (Internal Marker) (AID 2282949).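 Further: background control marker of the multiplexed CIS panel rather than a real target.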 The conditions noted are these: HepG2 Attagene cis-factorial M32 reporter, mRNA; actives raise or lower the signal. The method in brief:
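HepG2 transfectants (cis-regulated reporter transcription units) dosed 24 h. Reporter mRNA by RT-PCR plus CE, analysed as gain or loss relative to DMSO.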

The nature of test [6]: ATG_M_06_CIS: Attagene CIS-FACTORIAL HepG2 Assay for M06 Transcription Factor (Internal Marker) (AID 2282950). The conditions noted are these: HepG2 Attagene CIS-FACTORIAL M06 internal marker reporter; actives raise or lower the signal. The procedure, abridged:
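Read-out is fluorescence of labelled reporter cDNA fragments resolved by capillary electrophoresis after RT-PCR. Cells: HepG2 carrying transfected cis-promoter reporter units, treated 24 h. Gain or loss of signal fitted relative to DMSO.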

Test [7] concerns the target Hypoxia-inducible factor 1-alpha (Homo sapiens) (UniProt Q16665). Kind of test: ATG_HIF1a_CIS: Attagene CIS-FACTORIAL HepG2 Assay for human Hypoxia Inducible Factor 1 (HIF1A) (AID 2282951). The following applies: HepG2 Attagene cis-factorial HIF1a reporter transcription; actives raise or lower the signal. The method in brief: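 HepG2 cells transiently transfected with multiple cis-regulated reporter transcription units measure endogenous transcription factor activity. After 24 h exposure, reporter mRNA is quantified by RT-PCR with 6-FAM labelling, HpaI digestion and capillary electrophoresis. Bidirectional fitting against DMSO.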

In test [8] the target is Hepatocyte nuclear factor 6 (Homo sapiens) (UniProt Q9UBC0). Kind of test: ATG_HNF6_CIS: Attagene CIS-FACTORIAL HepG2 Assay for human Hepatocyte Nuclear Factor 6 (HNF6) (AID 2282952). The conditions noted are these: HepG2 Attagene cis-factorial HNF6 reporter transcription; actives raise or lower the signal. The procedure, abridged:
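Endogenous transcription factor activity in human HepG2 liver cells was captured through cis-regulated reporter constructs. After 24 h treatment, reporter mRNA was measured by RT-PCR with capillary electrophoresis, and activity was fitted in both directions relative to DMSO.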

The target of test [9] is Heat shock factor protein 1 (Homo sapiens) (UniProt Q00613). Kind of test: ATG_HSE_CIS: Attagene CIS-FACTORIAL HepG2 Assay for human Heat Shock Transcription Factor 1 (HSE) (AID 2282953). The following applies: HepG2 HSE cis-reporter, Attagene RNA transcription; actives raise or lower the signal. The procedure, abridged:
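HepG2, transient MRTU transfection, cis-promoter reporters (endogenous TF activity). 24 h compound. RNA → oligo(dT) RT → PCR → 6-FAM primer extension → HpaI cut → CE. Bidirectional fit vs DMSO.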

Test [10] is described as follows: ATG_MRE_CIS: Attagene CIS-FACTORIAL HepG2 Assay for human Metal Responsive Element (MRE) (AID 2282954). The following applies: HepG2 MRE cis-reporter transcription, Attagene multiplex; actives raise or lower the signal. The procedure, abridged:
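Endogenous MRE-dependent transcription read as reporter mRNA in transiently transfected human HepG2 cells at 24 h. RNA reverse-transcribed, PCR-amplified, labelled and resolved by capillary electrophoresis; gain or loss relative to DMSO.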

Test [11] has as its target Paired box protein Pax-6 (Homo sapiens) (UniProt P26367). Kind of test: ATG_Pax6_CIS: Attagene CIS-FACTORIAL HepG2 Assay for human Paired Box 6 (PAX6) (AID 2282956). The conditions noted are these: HepG2 CIS-FACTORIAL PAX6 reporter transcription, RNA readout; actives raise or lower the signal. The procedure, abridged: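 Read-out is reporter transcript level, measured by RT-PCR with fluorescent primer extension and capillary electrophoresis after 24 h dosing of transfected HepG2 cells. Activity in either direction fitted relative to DMSO control.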

Test [12] is described as follows: ATG_PXRE_CIS: Attagene CIS-FACTORIAL HepG2 Assay for human Pregnane X Receptor Element (PXRE) (AID 2282957). The conditions noted are these: HepG2 Attagene CIS-FACTORIAL PXRE reporter, mRNA; actives raise or lower the signal. The procedure, abridged:
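Endogenous transcription factor activity in HepG2 was gauged through induction of reporter mRNA driven by a cis-regulating promoter element, sampled 24 h post-treatment. Activity was fitted in both directions against DMSO negative control.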

Test [13] is described as follows: ATG_PPRE_CIS: Attagene CIS-FACTORIAL HepG2 Assay for human Peroxisome Proliferator-activated Response Element (PPRE) (AID 2282958). The conditions noted are these: HepG2 PPRE cis-element reporter, Attagene transcription factor profiling; actives raise or lower the signal. The procedure, abridged: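 HepG2 cells are transiently transfected with multiplexed cis-promoter reporter units to report endogenous PPAR activity. After 24 h dosing, reporter mRNA is read by RT-PCR and capillary electrophoresis. Fitting is bidirectional against DMSO.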

Test [14] is described as follows: ATG_RORE_CIS: Attagene CIS-FACTORIAL HepG2 Assay for human RAR-related Orphan Receptor Element (RORE) (AID 2282959). The conditions noted are these: HepG2 Attagene cis-factorial RORE reporter, mRNA; actives raise or lower the signal. The procedure, abridged:
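HepG2 cells carrying transiently transfected cis-regulated reporter units; RORE-driven reporter mRNA quantified 24 h post-dosing by RT-PCR, 6-FAM primer extension, HpaI digestion and capillary electrophoresis. Bidirectional fit versus DMSO.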

Test [15] is described as follows: ATG_Sox_CIS: Attagene CIS-FACTORIAL HepG2 Assay for human SRY-box transcription factor (SOX) (AID 2282960). The conditions noted are these: HepG2 Attagene cis-factorial SOX reporter, mRNA; actives raise or lower the signal. The method in brief:
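HepG2 cells transiently transfected with multiple cis-regulated reporter units, then dosed for 24 h. Reporter mRNA quantified by RT-PCR, fluorescent labelling, HpaI digestion and capillary electrophoresis; bidirectional fit versus DMSO.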

Test [16] has as its target Transcription factor Sp1 (Homo sapiens) (UniProt P08047). Kind of test: ATG_Sp1_CIS: Attagene CIS-FACTORIAL HepG2 Assay for human Specificity Protein 1 (Sp1) (AID 2282961). The conditions noted are these: HepG2 Sp1 cis-reporter transcription, actives raise or lower the signal. The method in brief: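 HepG2 cells transiently transfected with multiplexed cis-regulated reporter constructs, chemical exposure 24 h. Reporter mRNA quantified by RT-PCR with capillary electrophoresis; bidirectional fit relative to DMSO.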

Test [17] is described as follows: ATG_SREBP_CIS: Attagene CIS-FACTORIAL HepG2 Assay for human Sterol Regulatory Element Binding (SREBP) (AID 2282962). The conditions noted are these: HepG2 Attagene cis-factorial SREBP reporter, mRNA; actives raise or lower the signal. The procedure, abridged: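 Endogenous SREBP activity read as cis-element-driven reporter transcript in transiently transfected HepG2, 24 h post-dosing; quantified via RT-PCR plus capillary electrophoresis of fluorescent fragments. Gain or loss of signal fitted relative to DMSO baseline.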

Test [18] is described as follows: ATG_TA_CIS: Attagene CIS-FACTORIAL HepG2 Assay for human TA Basal Promoter (AID 2282964). The conditions noted are these: HepG2 Attagene CIS-factorial TA basal promoter reporter; actives raise or lower the signal. The method in brief:
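Read-out: fluorescent reporter-transcript fragments resolved by capillary electrophoresis after RT-PCR and HpaI digestion. Source: HepG2 cells carrying transiently transfected multi-reporter cis constructs, treated 24 h. Endpoint fitted bidirectionally relative to DMSO.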

The nature of test [19]: ATG_PBREM_CIS: Attagene CIS-FACTORIAL HepG2 Assay for human Phenobarbital-responsive Enhancer Module (PBREM) (AID 2282955). The following applies: HepG2 PBREM cis-reporter, Attagene multiplexed transcription; actives raise or lower the signal. The procedure, abridged: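 HepG2 cells transiently transfected with multiple cis-regulated reporter units measure endogenous transcription factor activity; 24 h compound exposure. Reporter mRNA quantified by RT-PCR, fluorescent labelling, HpaI digestion and capillary electrophoresis; bidirectional fit versus DMSO.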

Test [20] concerns the target Signal transducer and activator of transcription 3 (Homo sapiens) (UniProt P40763). Kind of test: ATG_STAT3_CIS: Attagene CIS-FACTORIAL HepG2 Assay for human Signal Transducer and Activator of Transcription 3 (STAT3) (AID 2282963). The following applies: HepG2, Attagene cis-factorial STAT3 reporter transcription; actives raise or lower the signal. The procedure, abridged: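 Readout is reporter transcript quantified by RT-PCR and capillary electrophoresis, with 6-FAM primer extension and HpaI digestion. Total RNA is taken 24 h after dosing transiently transfected HepG2 carrying cis-regulated reporter units. Bidirectional fit against DMSO.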

Sequence of Transcription factor Sp1 (Homo sapiens) (P08047 whole entry, looked up): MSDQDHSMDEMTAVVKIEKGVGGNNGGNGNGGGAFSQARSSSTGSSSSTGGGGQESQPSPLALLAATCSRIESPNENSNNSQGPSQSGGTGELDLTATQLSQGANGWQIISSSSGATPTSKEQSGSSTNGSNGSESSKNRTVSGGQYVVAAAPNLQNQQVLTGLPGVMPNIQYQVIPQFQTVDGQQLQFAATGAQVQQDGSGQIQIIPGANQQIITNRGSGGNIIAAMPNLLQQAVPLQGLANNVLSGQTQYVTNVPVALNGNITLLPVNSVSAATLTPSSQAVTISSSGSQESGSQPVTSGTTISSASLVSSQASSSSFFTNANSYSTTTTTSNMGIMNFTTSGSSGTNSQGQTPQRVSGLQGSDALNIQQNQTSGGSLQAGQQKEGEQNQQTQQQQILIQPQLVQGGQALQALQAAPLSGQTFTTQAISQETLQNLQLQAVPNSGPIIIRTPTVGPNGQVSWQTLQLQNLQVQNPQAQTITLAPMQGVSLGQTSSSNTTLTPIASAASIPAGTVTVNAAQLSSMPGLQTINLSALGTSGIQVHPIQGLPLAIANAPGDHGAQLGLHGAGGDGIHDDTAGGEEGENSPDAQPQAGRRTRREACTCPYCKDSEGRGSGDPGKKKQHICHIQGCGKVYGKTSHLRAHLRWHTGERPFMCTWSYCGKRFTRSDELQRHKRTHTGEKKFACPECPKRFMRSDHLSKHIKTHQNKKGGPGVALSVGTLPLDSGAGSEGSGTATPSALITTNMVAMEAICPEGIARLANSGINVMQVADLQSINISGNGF
Sequence of Paired box protein Pax-6 (Homo sapiens) (P26367 whole entry, looked up): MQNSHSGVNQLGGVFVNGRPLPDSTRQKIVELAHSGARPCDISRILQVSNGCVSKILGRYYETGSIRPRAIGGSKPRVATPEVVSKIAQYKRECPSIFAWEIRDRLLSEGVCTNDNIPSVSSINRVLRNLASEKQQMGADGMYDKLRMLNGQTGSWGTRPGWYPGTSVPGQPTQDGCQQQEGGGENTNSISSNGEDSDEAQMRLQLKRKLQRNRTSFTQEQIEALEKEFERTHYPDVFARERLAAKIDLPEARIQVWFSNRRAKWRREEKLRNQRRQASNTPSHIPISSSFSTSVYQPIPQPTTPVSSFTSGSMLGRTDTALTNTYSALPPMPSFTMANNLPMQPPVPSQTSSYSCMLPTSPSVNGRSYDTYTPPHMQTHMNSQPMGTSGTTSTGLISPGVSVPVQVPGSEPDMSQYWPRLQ
Sequence of Heat shock factor protein 1 (Homo sapiens) (Q00613 whole entry, looked up): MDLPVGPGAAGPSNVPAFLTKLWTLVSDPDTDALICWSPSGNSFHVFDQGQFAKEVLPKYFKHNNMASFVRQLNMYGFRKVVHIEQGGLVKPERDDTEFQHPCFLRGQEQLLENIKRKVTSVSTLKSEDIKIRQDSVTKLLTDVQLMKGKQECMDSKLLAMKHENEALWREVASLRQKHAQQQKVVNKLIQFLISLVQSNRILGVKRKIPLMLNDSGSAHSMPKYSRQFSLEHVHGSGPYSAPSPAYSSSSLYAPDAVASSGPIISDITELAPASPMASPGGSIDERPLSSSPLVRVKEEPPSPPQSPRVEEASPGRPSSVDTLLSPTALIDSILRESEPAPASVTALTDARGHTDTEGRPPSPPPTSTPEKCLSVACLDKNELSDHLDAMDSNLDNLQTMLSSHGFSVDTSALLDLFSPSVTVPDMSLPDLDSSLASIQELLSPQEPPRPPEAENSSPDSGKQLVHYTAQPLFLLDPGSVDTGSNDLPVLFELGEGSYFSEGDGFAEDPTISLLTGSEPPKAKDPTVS
Sequence of Hepatocyte nuclear factor 6 (Homo sapiens) (Q9UBC0 whole entry, looked up): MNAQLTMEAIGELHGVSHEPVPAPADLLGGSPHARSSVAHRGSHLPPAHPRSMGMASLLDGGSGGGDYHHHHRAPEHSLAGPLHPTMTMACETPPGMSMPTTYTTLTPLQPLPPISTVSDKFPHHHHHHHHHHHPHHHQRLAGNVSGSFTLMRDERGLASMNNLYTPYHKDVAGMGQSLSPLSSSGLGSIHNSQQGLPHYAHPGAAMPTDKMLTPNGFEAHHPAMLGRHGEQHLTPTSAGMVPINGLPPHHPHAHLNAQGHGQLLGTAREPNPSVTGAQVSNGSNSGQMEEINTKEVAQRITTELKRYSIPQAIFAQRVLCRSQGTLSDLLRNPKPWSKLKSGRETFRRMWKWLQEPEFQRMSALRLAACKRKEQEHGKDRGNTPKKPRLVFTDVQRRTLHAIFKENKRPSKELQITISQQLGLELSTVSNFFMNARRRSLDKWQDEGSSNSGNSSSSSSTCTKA
Sequence of Bile acid receptor (Homo sapiens) (Q96RI1 whole entry, looked up): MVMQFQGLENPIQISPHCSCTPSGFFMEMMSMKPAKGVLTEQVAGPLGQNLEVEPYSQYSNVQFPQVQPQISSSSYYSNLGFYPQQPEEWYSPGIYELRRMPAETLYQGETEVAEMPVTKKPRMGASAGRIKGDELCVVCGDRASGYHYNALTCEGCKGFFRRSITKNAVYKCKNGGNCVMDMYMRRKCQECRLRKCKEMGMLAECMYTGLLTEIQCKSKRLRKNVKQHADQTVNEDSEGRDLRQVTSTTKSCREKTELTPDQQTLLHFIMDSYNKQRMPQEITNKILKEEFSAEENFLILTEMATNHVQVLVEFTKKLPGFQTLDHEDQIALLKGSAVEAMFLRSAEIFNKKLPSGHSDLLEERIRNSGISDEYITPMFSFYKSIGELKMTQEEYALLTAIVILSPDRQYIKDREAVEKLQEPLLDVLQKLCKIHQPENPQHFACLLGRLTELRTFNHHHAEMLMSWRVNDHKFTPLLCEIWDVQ
Sequence of Signal transducer and activator of transcription 3 (Homo sapiens) (P40763 whole entry, looked up): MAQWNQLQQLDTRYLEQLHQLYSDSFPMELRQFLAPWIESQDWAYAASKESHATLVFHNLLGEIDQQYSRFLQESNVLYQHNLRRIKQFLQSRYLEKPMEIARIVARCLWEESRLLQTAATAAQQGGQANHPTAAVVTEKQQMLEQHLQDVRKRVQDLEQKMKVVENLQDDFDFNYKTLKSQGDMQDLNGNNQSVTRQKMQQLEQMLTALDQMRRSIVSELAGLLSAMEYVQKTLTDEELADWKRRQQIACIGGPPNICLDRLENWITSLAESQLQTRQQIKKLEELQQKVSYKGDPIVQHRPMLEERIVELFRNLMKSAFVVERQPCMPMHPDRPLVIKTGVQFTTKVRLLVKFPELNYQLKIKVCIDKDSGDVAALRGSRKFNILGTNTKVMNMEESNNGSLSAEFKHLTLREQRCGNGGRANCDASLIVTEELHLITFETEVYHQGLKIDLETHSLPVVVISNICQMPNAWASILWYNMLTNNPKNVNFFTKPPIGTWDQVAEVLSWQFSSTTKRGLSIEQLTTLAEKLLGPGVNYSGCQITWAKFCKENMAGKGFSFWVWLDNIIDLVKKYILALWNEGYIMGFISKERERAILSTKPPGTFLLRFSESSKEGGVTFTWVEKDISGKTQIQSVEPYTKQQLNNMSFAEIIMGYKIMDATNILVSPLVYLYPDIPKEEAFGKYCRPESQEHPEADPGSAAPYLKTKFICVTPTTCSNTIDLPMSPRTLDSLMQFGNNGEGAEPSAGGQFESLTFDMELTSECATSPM
Sequence of Hypoxia-inducible factor 1-alpha (Homo sapiens) (Q16665 whole entry, looked up): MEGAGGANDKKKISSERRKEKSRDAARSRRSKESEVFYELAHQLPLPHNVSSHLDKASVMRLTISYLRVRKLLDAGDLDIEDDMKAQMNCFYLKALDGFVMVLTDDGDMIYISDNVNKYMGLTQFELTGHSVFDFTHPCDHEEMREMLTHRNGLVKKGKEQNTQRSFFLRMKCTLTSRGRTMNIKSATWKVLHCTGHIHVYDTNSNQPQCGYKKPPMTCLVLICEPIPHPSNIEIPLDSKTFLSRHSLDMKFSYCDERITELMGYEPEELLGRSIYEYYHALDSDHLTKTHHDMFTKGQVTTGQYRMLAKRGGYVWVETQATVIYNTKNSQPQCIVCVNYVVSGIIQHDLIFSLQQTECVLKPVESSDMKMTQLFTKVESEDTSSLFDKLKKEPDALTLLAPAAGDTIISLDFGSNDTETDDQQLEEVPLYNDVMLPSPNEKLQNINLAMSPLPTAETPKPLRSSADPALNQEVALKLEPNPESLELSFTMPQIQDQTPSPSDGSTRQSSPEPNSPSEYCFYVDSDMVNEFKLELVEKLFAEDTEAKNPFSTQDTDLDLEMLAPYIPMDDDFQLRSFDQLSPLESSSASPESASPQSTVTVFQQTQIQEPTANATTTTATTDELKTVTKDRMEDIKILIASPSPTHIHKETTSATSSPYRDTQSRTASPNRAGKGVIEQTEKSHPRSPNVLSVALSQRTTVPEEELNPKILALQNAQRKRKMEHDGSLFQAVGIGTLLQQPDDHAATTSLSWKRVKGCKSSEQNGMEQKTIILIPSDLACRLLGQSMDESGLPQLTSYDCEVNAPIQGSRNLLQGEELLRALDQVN

Turning to `CC(=O)CCC(C)C`, the compound was classed as inactive in [1], in test [2], in test [3], in [4], in test [5] and in [6]. The compound was called inactive in test [7], in [8], in [9], in test [10], in test [11] and in test [13]. The call in [14], in test [15], in test [16], in test [17] and in [18] was inactive. The AC50 – broadly, the concentration at which the activity in the assay is half-maximal – in test [12] was 52.9 µM (active).
Turning to `O=c1[nH]cccc1O`, the compound was called inactive in [1], in test [2], in [3], in test [4], in [5] and in test [6]. Further, the result in test [8], in test [9], in test [10], in test [19], in test [11] and in test [12] was inactive. Besides, the outcome in [13], in [14], in test [15], in test [16], in [17] and in test [20] was inactive. In test [18], the compound was classed as inactive.
As to `CCN(CCO)S(=O)(=O)C(F)(F)C(F)(F)C(F)(F)C(F)(F)C(F)(F)C(F)(F)C(F)(F)C(F)(F)F`, the result in [1], in test [2], in [3], in [4], in test [5] and in test [6] was inactive. The compound was called inactive in test [8], in test [9], in test [10], in [19], in test [11] and in test [13]. Further, the compound was called inactive in test [14], in test [15], in test [16], in test [17], in test [20] and in test [18]. Further, in test [12], the AC50 was 9.56 µM (active).

The values above are taken from PubChem BioAssay (EPA / NIEHS).
